Assay outcomes deposited in PubChem BioAssay by several laboratories.
C-LANA FP – blocks KSHV LANA C-terminal domain binding to DNA; inhibition, % at 9 µM; 340,000 compounds, 0.078% hits; AID 504423; MBP-C-LANA/FAM-LBS DNA binding, fluorescence polarization;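 active = highest replicate inhibition at or above 60% at 9 µM, even if other replicates fall short; inactive = all replicates below 60% inhibition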;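 also: 0% = neutral control wells and 100% = 4 µM acridine orange control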
Keap1-Nrf2 PPI – Keap1-Nrf2 (human) interaction inhibition | Q14145 | Keap1 Kelch-Nrf2 peptide fluorescence polarization, 1536-well | inhibition, % at 9.4 µM | 340,000 compounds, 0.15% hits; in the data active = inhibition above about 12%;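 also: human Keap1 Kelch domain with fluorescein labeled Nrf2 9mer peptide probe; 0% = neutral control wells and 100% = peptide positive control; higher means more block of Keap1 binding to Nrf2 peptide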
Target sequence (Q14145 whole entry, looked up, the tested form may be a part): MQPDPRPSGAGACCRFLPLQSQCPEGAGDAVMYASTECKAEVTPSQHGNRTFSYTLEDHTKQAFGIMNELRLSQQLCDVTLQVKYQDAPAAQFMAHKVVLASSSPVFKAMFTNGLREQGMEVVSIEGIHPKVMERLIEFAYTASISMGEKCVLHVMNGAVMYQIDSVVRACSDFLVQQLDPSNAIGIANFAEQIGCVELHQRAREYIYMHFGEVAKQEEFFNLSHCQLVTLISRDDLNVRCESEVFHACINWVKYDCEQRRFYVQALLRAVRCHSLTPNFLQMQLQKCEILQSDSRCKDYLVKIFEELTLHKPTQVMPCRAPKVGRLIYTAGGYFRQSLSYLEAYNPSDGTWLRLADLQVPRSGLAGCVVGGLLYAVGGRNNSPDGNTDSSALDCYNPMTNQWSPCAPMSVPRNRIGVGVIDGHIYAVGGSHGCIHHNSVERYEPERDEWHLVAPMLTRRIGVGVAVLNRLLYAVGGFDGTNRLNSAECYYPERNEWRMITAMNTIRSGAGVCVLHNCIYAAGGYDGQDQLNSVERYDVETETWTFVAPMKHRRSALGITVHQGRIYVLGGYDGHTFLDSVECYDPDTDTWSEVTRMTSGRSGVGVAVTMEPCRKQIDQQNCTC
EBNA-1 inh – blocks EBNA-1 binding to DNA | EBNA-1 DNA binding, fluorescence polarization | inhibition, % at 14.8 µM | 300,000 compounds, 0.34% hits; in the data active = inhibition above about 28%
eLon inh – inhibits E. coli Lon protease | P0A9M0 | purified E. coli Lon protease, fluorescence polarization | inhibition, % at 7.94 µM | 360,000 compounds, 0.42% hits | AID 602123; in the data active = inhibition above about 13%, passing the limit was not always enough;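 also: 0% = enzyme with probe and DMSO and 100% = no enzyme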
ZTA counter – ZTA (EBV) inhibition in EBNA-1 counter-screen. P03206. ZTA-DNA binding, fluorescence polarization. inhibition, % at 11 µM. 320,000 compounds, 0.15% hits. AID 2234; in the data active = inhibition above about 33%
eLon confirm – E. coli Lon inhibition confirmation; shares compounds with eLon inh; purified E. coli Lon, fluorescence polarization; inhibition, % at 7.94 µM; 1,400 compounds, 31% hits; in the data active = inhibition above about 16%;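 also: 0% = enzyme with probe and DMSO and 100% = no enzyme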
Active calls of the source: *; / = no result given; + = active, no number. Rows were chosen to be rich in hits. Some 0.85% of all compounds tested hit in one or more screens of this group.

SMILES | C-LANA FP | Keap1-Nrf2 PPI | EBNA-1 inh | eLon inh | ZTA counter | eLon confirm
O=C(C[C@H]1C/C=C\CC[C@H](Cc2ccc(F)cc2)C(=O)OC[C@H]2CCCN2C1=O)N[C@H](CO)Cc1ccccc1 | -2 | -1 | / | -4 | / | /
Cc1nn(C)c(C)c1N1C(=O)c2cccc3c(N)ccc(c23)C1=O | 183* | 116* | 9 | + | 5 | +
CCn1c(NC(=O)c2cccc(Cn3cc(Cl)cn3)c2)nc2ccccc21 | 1 | 0 | 7 | 2 | -5 | /
COc1cc(NCCCC(C)N)c2ncccc2c1 (centres undefined) | -1 | 5 | / | 44* | / | 4
Cc1nc(-c2ccc(S(=O)(=O)N3CCN(C4c5ccccc5-c5ccccc54)CC3)s2)cs1 | 1 | -2 | -2 | 6 | 15 | /
O=C1CCCCN1CCc1c[nH]c2ccccc12 | 4 | -1 | 7 | 14* | 13 | -2
CCOC(=O)C1CCCN(C(=O)c2ccc(S(=O)(=O)Nc3ccccc3OC)cc2)C1 (centres undefined) | 0 | 1 | / | 21* | 8 | -11
O=C1NC(=O)C([N+](=O)[O-])=C(O)C1=O | / | / | / | 1 | / | /
C/C(=C\C(=O)c1cccnc1)Nc1ccc(O)cc1 | 0 | 0 | 1 | 22* | 2 | 8
Cc1nnc(NC(=O)CSc2nnc(CC(=O)Nc3ccccc3C)n2C)s1 | -1 | -2 | -14 | 11 | -2 | /
COC(=O)c1ccc(NC(=O)CCN2C(=O)NC(C)(C)C2=O)cc1 | -1 | 1 | / | -5 | 0 | /
COc1cc(OC)c(C2C(C(=O)O)c3ccccc3C(=O)N2C)cc1OC (centres undefined) | 1 | -2 | 5 | -7 | -12 | /
Cc1ccc(N2C(=O)c3cccc4c(N)ccc(c34)C2=O)c2cccnc12 | 3 | -7 | 3 | 161* | 6 | -34
COC(=O)c1ccc(=O)n(Cc2ccc3c(c2)OCO3)c1 | 1 | -1 | 1 | 21* | -10 | -7
CN(C)Cc1csc(NC(=O)Nc2ccccc2Oc2ccccc2)n1 | / | / | / | 86* | / | 6
N#Cc1ccsc1NC(=O)CSc1nncs1 | 20 | 3 | / | 28* | / | 31*
CCCNS(=O)(=O)c1ccc2c(c1)n(C)c(=O)n2C | 0 | -10 | -7 | 16* | -1 | -4
Cc1ccc(OCCNC(=O)[C@H]2O[C@@H](n3ccc(N)nc3=O)[C@H](O)[C@@H]2O)cc1C | / | / | / | -4 | / | /
CCCCNC(=O)C[C@@H]1C[C@@]2(C(=O)OC)CCCCC=C2N(CCC2=CCCCC2)C1=O | / | / | / | -6 | / | /
O=CN1CCN(C(C(=O)NC2CCCCC2)c2ccc(Cl)cc2)CC1 (centres undefined) | -1 | -7 | -11 | 4 | 3 | /
CN1CCC[C@H]1CCNc1ccc2c(=O)c3ccccc3n(C)c2c1 | -5 | 1 | / | -4 | / | /
COc1ccccc1-c1cccc([C@@H]2C[C@H]3[C@H](CON3C)CN2C)c1 | 0 | -3 | / | -12 | / | /
COc1ccc(S(=O)(=O)N2CCC(C(=O)NCC3CC3)CC2)cc1 | 2 | -4 | 10 | -4 | -5 | /
Cc1ccc(-n2c(C)cc(C(=O)Cn3nc(C(=O)O)c4ccccc4c3=O)c2C)cc1 | -1 | -7 | -8 | 51* | -10 | -4
COC(=O)CSc1ncnc2scc(-c3ccccc3)c12 | 0 | 2 | -6 | 3 | -5 | /
SMILES | C-LANA FP | Keap1-Nrf2 PPI | EBNA-1 inh | eLon inh | ZTA counter | eLon confirm
COC(=O)C1=C(C)NC(=S)N(C(C)=O)C1c1ccccc1 (centres undefined) | 1 | -2 | -4 | 17* | -22 | 21*
COc1cc(/C=N/c2oc(C)c(C)c2C#N)cc(Br)c1O | 1 | -2 | 3 | 13 | 5 | /
O=S(=O)(Nc1ccc(S(=O)(=O)Nc2ncccn2)cc1)c1ccc(Cl)cc1 | 0 | 6 | 12 | 3 | 6 | /
NS(=O)(=O)c1ccc2nc(NC(=O)Nc3ccccc3F)sc2c1 | 1 | 3 | 5 | -5 | 6 | /
CN1C(=O)CC(Nc2cccc3cccc(N)c23)C1=O (centres undefined) | 2 | -3 | 5 | 21* | 20 | 8
CC1(C)c2ccccc2N2CC(=O)N(CC(N)=O)C21C (centres undefined) | -7 | -71 | 9 | 125* | -10 | 89*
O=Cc1ccc2noc(-c3ccc(F)cc3)c2c1 | 9 | -12 | -11 | 20* | -12 | 110*
